Inconclusive results are not listed. Unmarked numbers belong to inactive results. Calls come from the whole dose curve; as a rule, active = well fitted cell-killing curve with a large enough effect in the repeat runs; inconclusive = weak or mixed curves; inactive = no such curve, though single readings can be large or run the other way.
Assay: qHTS assay to identify small molecule agonists of the peroxisome proliferator-activated receptor delta (PPARd) signaling pathway - cell viability counter screen (AID 743211); note: nearly all actives have a fitted effect of over 55% in size
Conditions: PPARd-bla HEK293H viability, CellTiter-Glo luminescence, 17 h; series mostly up to 62.6 µM; activity change, negative = cytotoxicity: at the top concentration
Excerpt: U.S. Tox21 Program National Center for Advancing Translational Sciences [NCATS] NIH Chemical Genomics Center [NCGC] U.S. Environmental Protection Agency [EPA] National Institutes of Environmental Health Sciences [NIEHS] National Toxicology Program [NTP] U.S. Food and Drug Administration [FDA] Tox21 Assay Overview: The peroxisome proliferator-activated receptors (PPARs) are lipid-activated transcription factors of the nuclear receptor superfamily with three distinct subtypes namely PPAR alpha, PPAR delta (PPARd) and PPAR gamma. All these subtypes heterodimerizes with Retinoid X receptor (RXR) and have different physiological functions. […] To identify the compounds that activate PPAR-delta signaling, GeneBLAzer PPAR delta UAS-bla HEK293H cell line (Invitrogen, Carlsbad, CA, USA) containing a beta-lactamase reporter gene under the control of an Upstream Activator Sequence (UAS) was used to screen the Tox21 compound library. The cytotoxicity of the Tox21 compound library against the PPARd-bla cell line was tested in parallel by measuring the cell viability using CellTiter-Glo assay (Promega, Madison, WI) in the same wells.
Tox21 Assay Protocol Summary: PPARd-bla cells were dispensed at 3000 cells/6uL/well in 1536-well black wall/clear bottom plates using a Multidrop Combi (Thermo Fisher Scientific, Waltham, MA) dispenser. After the assay plates were incubated at 37 C and 5% CO2 for 5 h, 23 nL of compounds dissolved in DMSO, positive controls or DMSO only was transferred to the assay plate by a Pintool station (Kalypsys, San Diego, CA). The assay plates were incubated at 37C for 17 h. After 1 uL of LiveBLAzerTM B/G FRET substrate was added using a Bioraptr Flying Reagent Dispenser (FRD) workstation (Beckman Coulter, Indianapolis, IN, USA), the plates were incubated at room temperature for 2 h, and fluorescence intensity was measured by an Envision plate reader (PerkinElmer, Shelton, CT). For cell viability readout that measures cytotoxicity, 3 ul/well of CellTiter-Glo reagent was added into the assay plates using a Bioraptr FRD. After 30 min incubation at room temperature, the luminescence intensity in the plates was measured using a ViewLux plate reader (PerkinElmer).
% is set by controls: 0 for no effect and ±100 for the full control effect.

Row | Structure (SMILES) | activity change, negative = cytotoxicity
1 | N#CC1(O)CCCCC1 | 9.47% [at 81.1 µM]
2 | Nc1ncnc2c1ncn2Cc1c(F)cccc1Cl | -6.87%
3 | O=C(O)c1ccc[n+]([O-])c1 | 5.63%
4 | Nc1nc2c(ncn2CCC(CO)CO)c(=O)[nH]1 | 4.65%
5 | CCCCN(CCO)CCO | -0.311%
6 | CC(C)c1cccc(C(C)C)c1N | 6.64%
7 | CCCC(C)C(=O)O (stereo not given) | 0.244%
8 | NS(=O)(=O)c1cc(C2(O)NC(=O)c3ccccc32)ccc1Cl (stereo not given) | 5.18%
9 | Nc1ccc2cc(S(=O)(=O)O)ccc2c1 | 0.28%
10 | Nc1[nH]c(=O)ncc1F | 2.47%
11 | CCCCCCCCCCCCI | -14.4% [at 81.1 µM]
12 | Nc1cc(C(Cl)=C(Cl)Cl)c(S(N)(=O)=O)cc1S(N)(=O)=O | 1.86%
13 | O=c1[nH]c(=O)n([C@H]2O[C@H](CO)[C@@H](O)[C@@H]2O)cc1/C=C\Br | 0.833%
14 | CCO[Si](C)(OCC)OCC | 1.3%
15 | CO[Si](CCCNCCC[Si](OC)(OC)OC)(OC)OC | 7.07%
16 | N#CCc1ccccc1[N+](=O)[O-] | 3.75%
17 | CN(C)CCn1nnnc1SCC1=C(C(=O)O)N2C(=O)[C@@H](NC(=O)Cc3csc(N)n3)[C@H]2SC1 | 1.22%
18 | CC(=O)O[C@H](CC(=O)[O-])C[N+](C)(C)C | 1.61%
19 | Fc1ccccc1-c1ccccc1 | 8% [at 81.1 µM]
20 | NC(=O)c1c(Cl)cccc1Cl | -10.7%

Row | Structure (SMILES) | activity change, negative = cytotoxicity
21 | Cn1ccc2cc3c(cc21)CCN3C(=O)Nc1cccnc1 | -3.61% [at 29.1 µM]
22 | O=C(O)CCNC(=O)c1ccc(N=Nc2ccc(O)c(C(=O)O)c2)cc1 | 3.4%
23 | CCC(=O)Nc1cccc(N)c1 | 9.16%
24 | COc1nc(C)nc(N)n1 | -0.451%
25 | CN1[C@@H]2CC[C@H]1CC(NC(=O)n1c(=O)[nH]c3ccccc31)C2 (stereo not given in full) | -11.7%
26 | C/C=C1\C(=O)C[C@H]2[C@@H]3CCC4=CC(=O)CC[C@]4(C)[C@H]3CC[C@]12C | -9.15%
27 | CC(C)CCOC(=O)CC(C)C | 6.92%
28 | OCCN1C[C@H](O)[C@@H](O)[C@H](O)[C@H]1CO | 5.08%
29 | COCCOC(=O)CC#N | 11.5%
30 | CSc1nc(NC2CC2)nc(NC(C)(C)C)n1 | -2.85%
31 | NC(=O)c1ncn([C@@H]2O[C@H](CO)[C@@H](O)[C@H]2O)c1N | 4.11%
32 | CC(CCO)CCCC(C)(C)O (stereo not given) | 1.14%
33 | NC1CCN(c2cccc(Cl)n2)CC1 | -11.2%
34 | COc1cccc(OC)c1 | 0.433%
35 | COc1ccc(COC=O)cc1 | 11.1%
36 | COC(=O)CCCC(=O)O | 13.2%
37 | OCCCCCCO | 1.61% [at 81.1 µM]
38 | CC1(C)OC(=O)Nc2ccc(Br)cc21 | 2.31%
39 | O=C1CC2(CCCC2)CC(=O)N1 | -1.01%
40 | CCCCCCOC(=O)CC(CC(=O)OCCCCCC)(OC(=O)CCC)C(=O)OCCCCCC | -33.3%
